Screening results as filed in PubChem.
Sampled rows, rich in hits. Any-hit rate of the full collection: about 1.3%.
SARS PLpro yeast: qHTS of Yeast-based Assay for SARS-CoV PLP; S. cerevisiae expressing SARS-CoV PLpro, growth rescue; Potency, µM (doses to about 32.9 µM), without a hit: at the top dose activity, positive = growth rescue, usual class: activators; actives 0.19% (n = 330,000); calls by dose curve; further: 0% is about no effect; nearly all actives have a fitted effect of over 55% in size
AmpC detergent: qHTS Inhibitors of AmpC Beta-Lactamase (assay with detergent). AmpC hydrolysis of nitrocefin, absorbance 480 nm, 0.01% Triton. actives 0.041% (n = 370,000). AID 485294, 2010. P00811. Potency, µM (doses to about 114 µM), without a hit: top-dose activity change, negative = inhibition, hits mostly inhibitors;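 further: 0% = no-compound wells and -100% = no-enzyme wells; nearly all actives have a fitted effect of over 25% in size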
Target sequence (P00811 whole entry, looked up): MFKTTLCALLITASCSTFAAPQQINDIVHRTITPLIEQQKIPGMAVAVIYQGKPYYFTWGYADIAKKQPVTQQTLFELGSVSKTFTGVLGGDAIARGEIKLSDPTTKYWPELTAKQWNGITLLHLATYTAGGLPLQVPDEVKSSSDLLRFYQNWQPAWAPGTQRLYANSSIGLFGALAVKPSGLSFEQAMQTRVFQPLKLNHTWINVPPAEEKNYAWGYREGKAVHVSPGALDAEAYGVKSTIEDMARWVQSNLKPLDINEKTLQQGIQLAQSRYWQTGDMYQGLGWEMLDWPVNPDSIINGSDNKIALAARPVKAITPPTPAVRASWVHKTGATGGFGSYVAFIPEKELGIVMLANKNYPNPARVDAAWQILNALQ
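20 mM phosphate pH 7.0 + 0.01% (detergent screen) or 0.0001% Triton X-100; 5.3 nM AmpC reagent; cpd preinc 15 min RT; nitrocefin (800 uM stock) to start; A480 q20 s × 4 min; Activity was normalised to no-enzyme and no-compound control wells.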
Vaccinia Venus: qHTS for Stage-Specific Inhibitors of Vaccinia Orthopoxvirus: Venus Reporter Primary qHTS. Vaccinia virus Venus reporter expression, fluorescence. Potency, µM (doses to about 36.5 µM), inactives show top-dose activity change, negative = inhibition, most hits filed as inhibitors. actives 0.46% (n = 330,000). AID 720580, 2013; calls by dose curve; tested in A549 cells; further: on the % scale 0 is the no-effect control and ±100 the full control effect; nearly all actives have a fitted effect of over 30% in size
AmpC no deterg: qHTS Inhibitors of AmpC Beta-Lactamase (assay without detergent) | AmpC nitrocefin hydrolysis, absorbance 480 nm, 0.0001% Triton | Potency, µM (top dose mostly 57.1 µM), for inactives: top-dose activity change, negative = inhibition, most hits filed as inhibitors | actives 0.52% (n = 330,000);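 further: plate controls were no compound for no effect and no enzyme for full effect; nearly all actives have a fitted effect of over 20% in size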
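AmpC (5.3 nM in the dispensed reagent) in 20 mM phosphate pH 7.0 with 0.01% (detergent screen) or 0.0001% Triton X-100 was preincubated with compounds for 15 min at room temperature. Nitrocefin was then added from an 800 uM solution, and hydrolysis was followed at 480 nm.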
VACV mCherry inh: qHTS for Stage-Specific Inhibitors of Vaccinia Orthopoxvirus: mCherry Reporter Primary qHTS; Vaccinia virus mCherry reporter infection, fluorescence; Potency, µM (highest dose often 36.5 µM), without a hit: top-dose activity change, negative = inhibition, hits mostly inhibitors; actives 0.63% (n = 310,000); AID 720579, 2013; calls by dose curve; tested in A549 cells; further: on the % scale 0 is the no-effect control and ±100 the full control effect; nearly all actives have a fitted effect of over 35% in size
Starred values were filed as active, the others as inactive; i = inactive; ? = inconclusive; nt = no result shown; ! = a repeat was not active. Unless noted, the call rests on the fitted dose curve; in most records, active means well fitted curve in the direction sought with a large enough effect; inconclusive means small, poorly fitted or top-dose-only effect, or another doubt; inactive means no such curve, though single readings can be large; an effect the other way counts as inactive or inconclusive. Potency means the concentration at half of the fitted maximal effect.

SMILES	SARS PLpro yeast	AmpC detergent	Vaccinia Venus	AmpC no deterg	VACV mCherry inh
CCCCOc1ccc(N2C(=O)CC(N(O)c3ccccc3)C2=O)cc1 (configuration not stated)	-2.8%	-7.0%	-15.6%	-20.6%	i
COc1ccccc1N1C(=O)CC(Sc2n[nH]c(-c3cccc(C)c3)n2)C1=O (configuration not stated)	-83.1%	-6.1%	-7.9%	15.8µM*	-13.6%
CC(=O)c1cc(-c2ccccc2)n(CC(=O)Nc2cccc(C)c2C)c1C	0.4%	-7.6%	5.4%	-25.0%	-9.6%
COCC1CCCN(c2nc(CN3CCN(C(=O)c4ccco4)CC3)nc3ccccc23)C1 (configuration not stated)	nt	nt	-1.5%	nt	-10.1%
CCN(c1ccccc1)S(=O)(=O)c1cc(NC(=O)CSc2n[nH]c(=O)[nH]c2=O)ccc1Cl	0.8%	-9.4%	nt	20µM*	nt
Cc1ccnc(NC(c2ccccc2O)c2oc(CO)cc(=O)c2O)c1 (configuration not stated)	?	1.0%	nt	-13.5%	nt
Cc1ccc(C)c(Cn2cc(S(=O)(=O)c3ccc(Cl)cc3)c(=O)c3cc(F)ccc32)c1	nt	-0.5%	-4.9%	nt	-7.5%
O=C(CC1S/C(=N/N=C/c2ccco2)NC1=O)Nc1ccccc1 (configuration not stated)	2.7%	4.8%	-1.9%	-30.7%	-13.2%
COc1ccc(OC)c(S(=O)(=O)Nc2ccc(-c3ccc4nncn4n3)cc2)c1	-3.0%	-16.2%	10µM*	-6.1%	8.91µM*
COc1cccc(C2C(C(=O)Nc3ccc(Cl)cc3)=C(C)Nc3c(C(=O)Nc4ccccc4)cnn32)c1OC (configuration not stated)	nt	-6.8%	-16.8%	nt	-8.9%
CC(C)CC(N)c1cn([C@@H](CCC(=O)O)C(=O)N2CCNCC2)nn1 (some centres not stated)	0.2%	-3.7%	-5.2%	-14.8%	i
c1cnc(N2CCN(Cc3c[nH]c4ccccc34)CC2)nc1	1.0%	-8.3%	12.6µM*	-7.9%	nt
Cc1cccc(CSc2nc3ccncc3n2CC(=O)Nc2ccc(C)c(C)c2)c1	-0.9%	-12.9%	nt	3.16µM*	nt
CCN(CCNC(=O)C1CCN(Cc2nc(-c3ccc(Cl)cc3)oc2C)CC1)c1ccccc1	-2.8%	1.3%	?	160.1%	12.6µM*
CCc1noc(C)c1C(=O)N1CCOc2ccc(CN3CCCC(C(=O)c4cccnc4)C3)cc2C1 (configuration not stated)	nt	nt	-17.0%	nt	-4.2%
C/C(CC(=O)Nc1ccc(Cl)c(C(F)(F)F)c1)=N\NC(=O)c1ccccc1O	-21.8%	-8.8%	?	?	10µM*
c1cncc(OC2CCN(Cc3ccc4c(c3)CN(Cc3ccc5c(c3)OCO5)CCO4)CC2)c1	nt	nt	-8.4%	nt	-7.4%
CCCCNc1c(-c2cccc(-c3ccc(OC)cc3)c2)nc2ccc(C)cn12	0.1%	-4.9%	?	-2.5%	12.6µM*
CNC(=S)NNC(=O)COc1ccc(C)c(C)c1	12.6µM*	?	-16.1%	-13.1%	i
COc1ccccc1N1C(=O)CC(Sc2nccc(C)n2)C1=O (configuration not stated)	1.5%	?	-5.9%	-16.6%	-20.5%
COc1ccccc1Sc1nc(-c2ccccn2)ncc1OC	2.1%	1.0%	-29.4%	65.8%	5.01µM*
O=C(NCCCl)Nc1ccccc1OCCOc1ccccc1NC(=O)NCCCl	1.0%	-11.4%	?	5.8%	14.1µM*
O=C(Nc1ccccc1Sc1ccccc1)c1cnn2c1NC(=C1CC1)C=C2C(F)F	nt	nt	-20.3%	nt	-13.6%
C/C(CC(=O)NC(C)(C)C)=N\NC(N)=S	?	3.9%	?	-10.8%	10µM*
Cc1cccc(-n2c(SCC(=O)Nc3ncc(Cl)cc3Cl)nc3ccccc32)c1	-28.6%	-0.4%	-24.4%	-13.0%	3.16µM*
SMILES	SARS PLpro yeast	AmpC detergent	Vaccinia Venus	AmpC no deterg	VACV mCherry inh
Oc1ccc(/C=N/N=C(c2ccccc2)c2ccccc2)c(O)c1O	-3.9%	0.2%	-6.0%	-43.2%	?
CC(C)C[C@@H](CO)N(Cc1ccccc1)S(=O)(=O)N(Cc1ccccc1)[C@@H](CO)CC(C)C	1.5%	3.5%	22.4µM*	-3.8%	?
Cc1ccc(-c2ccnc(-n3ncc(C(=O)N(C)CC4CCCN(C)C4)c3C)n2)o1 (configuration not stated)	nt	nt	-9.3%	nt	-6.0%
CCN(CC)CCOC(=O)c1ccc(NC(=O)c2nn(-c3ccc(C)cc3)c(=O)c3c2c2ccccc2n3C)cc1	nt	-4.2%	5.01µM*	nt	5.62µM*
COC(=O)C1CCN(Cc2ccc3c(c2)CN(C(=O)c2ncc(C)[nH]2)CCO3)CC1	nt	nt	5.8%	nt	-8.2%
C#CC[N+](C)(C)CCCCCCCCCCCC	-52.8%	-10.8%	7.94µM*	58.1%	8.91µM*
CS(=O)(=O)c1ccc(C(=O)OCC(=O)Nc2cccc(S(=O)(=O)N3CCCC3)c2)cc1	0.2%	-12.1%	-11.7%	-54.4%	-5.5%
CC(=O)Nc1cc(C(=O)N2CCN(C(=O)c3ccco3)CC2)cc2ncn(CCc3ccccn3)c12	nt	nt	-2.2%	nt	-12.0%
CN1N=C(C(=O)N2CCOc3ccc(CN4CCCC(C(=O)c5cccnc5)C4)cc3C2)CCC1=O (configuration not stated)	nt	nt	-6.8%	nt	-11.6%
CC(NS(=O)(=O)c1ccc(Br)cc1)C(c1cccs1)N1CCN(C)CC1 (configuration not stated)	5.4%	?	-25.7%	44.7µM*	i
O=C(NNC(=O)c1ccccc1O)c1ccc(-c2ccc([N+](=O)[O-])cc2)o1	4.1%	-19.3%	?	-46.4%	10µM*
O=C1C=C2C(=CCOC2O)O1 (configuration not stated)	nt	nt	11.2µM*	nt	11.2µM*
CCc1ccc2nc(N3CCN(C(=O)c4ccccc4)CC3)sc2c1	nt	-0.1%	-24.4%	nt	-14.3%
O=C(N/N=C/c1ccc(O)cc1O)/C(=C/c1ccccc1)CCO	?	-17.6%	?	-27.8%	11.2µM*
c1cncc(-c2nnc(-c3cccnc3)nn2)c1	-26.9%	-13.8%	1.5%	-9.4%	-9.3%
O=C(CN(C1CCCCC1)S(=O)(=O)c1ccc(F)cc1)NCC1CCCO1 (configuration not stated)	nt	nt	11.2µM*	nt	?
COc1cc(C2C3=C(COC3=O)Oc3cc4c(cc32)OCO4)cc(OC)c1O (configuration not stated)	nt	nt	?	nt	31.6µM*
O=[N+]([O-])c1ccc(N2CCCC(C(F)(F)F)C2)c2ccncc12 (configuration not stated)	-51.2%	-9.1%	7.94µM*	-6.2%	2.82µM*
CC(N)C(=O)NC(C(=O)NC(C)C(=O)Nc1cccc2ccccc12)C(C)C (configuration not stated)	nt	nt	7.4%	nt	7.6%
O=C(Cn1ncc2c3ccccc3n(Cc3ccccc3F)c2c1=O)NC1CCCCCC1	nt	1.2%	?	nt	?
O=c1c(-c2ccc(O)cc2)coc2cc(O)cc(O)c12	1.4%	-1.6%	?	-42.1%	11.2µM*
CC(C)(C)c1ccc(OCCC(=O)Nc2ccc(N3CCOCC3)cc2N2CCOCC2)cc1	1.5%	-6.5%	-26.2%	222.0%	12.6µM*
Cc1ccc(-c2nc(S(=O)(=O)c3ccc(F)cc3)c(SCC(=O)NCC3CCCO3)o2)cc1 (configuration not stated)	-33.6%	-2.6%	-2.3%	2.1%	-6.8%
Cc1cccc(N2C(=O)NC(=O)/C(=C\c3cc(C)n(-c4sc5c(c4C#N)CCCC5)c3C)C2=O)c1C	-16.2%	-7.5%	1.5%	31.6µM*	-8.9%
